Data on 18 compounds can be found in the supplement of paper PMC9492666.

SMILES strings stand for the structures. Where a name gives a salt, the structure may show the parent alone.
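Further: viability read by CCK-8 kit in 96-well plates, part of a combination screen pairing lipid-metabolism-targeting compounds with erastin.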

For this assay, the system named is MDA-MB-231. As to the kind of experiment: relative cell viability, compound + erastin, vs DMSO (fraction of DMSO control); higher = less growth inhibition. Conditions: 72 h.
As to `c1cc(-c2cnn3cc(-c4ccc(OCCN5CCCCC5)cc4)cnc23)ccn1` [Dorsomorphin] + CCOc1ccccc1-n1c(C(C)N2CCN(C(=O)COc3ccc(Cl)cc3)CC2)nc2ccccc2c1=O [erastin], the relative cell viability was 0.405.
In the case of `COc1ccc2c(c1)c(CC(=O)O)c(C)n2C(=O)c1ccc(Cl)cc1` [Indometacin] + CCOc1ccccc1-n1c(C(C)N2CCN(C(=O)COc3ccc(Cl)cc3)CC2)nc2ccccc2c1=O [erastin] it was 0.639.
For `O=c1oc2ccccc2cc1O` [3-Hydroxycoumarin] + CCOc1ccccc1-n1c(C(C)N2CCN(C(=O)COc3ccc(Cl)cc3)CC2)nc2ccccc2c1=O [erastin] the value was 0.741; for `O=C(Nc1ccccc1)N1CCN(c2nc(-c3ccccc3)ns2)CC1` + CCOc1ccccc1-n1c(C(C)N2CCN(C(=O)COc3ccc(Cl)cc3)CC2)nc2ccccc2c1=O [erastin], 0.353.
In the case of `COc1ccc(C(=O)/C=C/c2ccccc2)cc1` [4'-Methoxychalcone] + CCOc1ccccc1-n1c(C(C)N2CCN(C(=O)COc3ccc(Cl)cc3)CC2)nc2ccccc2c1=O [erastin], the relative cell viability came to 0.54.
Turning to `Nc1ncnc2c1ncn2[C@@H]1O[C@H](COP(=O)(O)O)[C@@H](O)[C@H]1O` [Adenosine 5'-monophosphate] + CCOc1ccccc1-n1c(C(C)N2CCN(C(=O)COc3ccc(Cl)cc3)CC2)nc2ccccc2c1=O [erastin], the relative cell viability turned out to be 0.716.
For the compound `NC(N)=NN=Cc1cccc(Cl)c1Cl` [Raphin1] + CCOc1ccccc1-n1c(C(C)N2CCN(C(=O)COc3ccc(Cl)cc3)CC2)nc2ccccc2c1=O [erastin], the relative cell viability is 0.558.
For `CC(=O)c1c(C)cc2cccc(O)c2c1O` [Nepodin] + CCOc1ccccc1-n1c(C(C)N2CCN(C(=O)COc3ccc(Cl)cc3)CC2)nc2ccccc2c1=O [erastin], the relative cell viability was determined as 0.766.
`CS(=O)(=O)c1ccc(-c2nnc(/C=C/c3nnc(-c4ccc(C#N)cc4)o3)n2-c2ccccc2Cl)nc1` + CCOc1ccccc1-n1c(C(C)N2CCN(C(=O)COc3ccc(Cl)cc3)CC2)nc2ccccc2c1=O [erastin]: the relative cell viability is 0.668.
For `O=C(Nc1cnccc1Cl)N1CCN(Cc2ccc3c(c2)OC(F)(F)O3)CC1` + CCOc1ccccc1-n1c(C(C)N2CCN(C(=O)COc3ccc(Cl)cc3)CC2)nc2ccccc2c1=O [erastin] the value was 0.646; for `CCCc1c(OCCCOc2ccc(OCC(=O)O)cc2)ccc(C(C)=O)c1O` + CCOc1ccccc1-n1c(C(C)N2CCN(C(=O)COc3ccc(Cl)cc3)CC2)nc2ccccc2c1=O [erastin], 0.833; for `C=C(C)[C@@H]1CC[C@]2(CO)CC[C@]3(C)[C@H](CC[C@@H]4[C@@]5(C)CC[C@H](O)C(C)(C)[C@@H]5CC[C@]43C)[C@@H]12` [Betulin] + CCOc1ccccc1-n1c(C(C)N2CCN(C(=O)COc3ccc(Cl)cc3)CC2)nc2ccccc2c1=O [erastin], 0.32.
In the case of `CCc1c(-c2ccccc2)c(-c2ccccc2)nn1-c1ccccc1-c1cccc(OCC(=O)O)c1` + CCOc1ccccc1-n1c(C(C)N2CCN(C(=O)COc3ccc(Cl)cc3)CC2)nc2ccccc2c1=O [erastin], the relative cell viability amounted to 0.861.
Regarding `CC1(N)CCN(c2cnc(-c3cccc(Cl)c3Cl)c(N)n2)CC1` [SHP099 hydrochloride] + CCOc1ccccc1-n1c(C(C)N2CCN(C(=O)COc3ccc(Cl)cc3)CC2)nc2ccccc2c1=O [erastin], the relative cell viability came to 0.647.
Take `C[C@@H]1O[C@@H](O[C@H]2[C@H](Oc3cc(O)c4c(c3)O[C@H](c3ccc(O)cc3)CC4=O)O[C@H](CO)[C@@H](O)[C@@H]2O)[C@H](O)[C@H](O)[C@H]1O` [Naringin] + CCOc1ccccc1-n1c(C(C)N2CCN(C(=O)COc3ccc(Cl)cc3)CC2)nc2ccccc2c1=O [erastin]: the relative cell viability stood at 0.632.
In the case of `C[C@@H](Nc1nc(N[C@H](C)C(F)(F)F)nc(-c2cccc(Cl)n2)n1)C(F)(F)F` [Vorasidenib] + CCOc1ccccc1-n1c(C(C)N2CCN(C(=O)COc3ccc(Cl)cc3)CC2)nc2ccccc2c1=O [erastin] it was 0.68; in that of `O=C(Oc1ccc([N+](=O)[O-])cc1)N1CCN(Cc2cccc(Oc3ccccc3)c2)CC1` + CCOc1ccccc1-n1c(C(C)N2CCN(C(=O)COc3ccc(Cl)cc3)CC2)nc2ccccc2c1=O [erastin], 0.312.
In the case of `O=C(CN1CCN(C(=O)c2ccco2)CC1)Nc1cc(C(F)(F)F)ccc1Cl` + CCOc1ccccc1-n1c(C(C)N2CCN(C(=O)COc3ccc(Cl)cc3)CC2)nc2ccccc2c1=O [erastin], the relative cell viability worked out at 0.463.
